The supplement of paper PMC13380429
Unmarked numbers belong to inactive results.

Tested on: Vero E6 infected with SARS-CoV-2
Experiment: inhibition of SARS-CoV-2 cytopathic effect; higher = more antiviral protection, active = above 15
Conditions: 48 h

Row | SMILES | inhibition of SARS-CoV-2 cytopathic effect (1 nM) [%] | inhibition of SARS-CoV-2 cytopathic effect (8.33 nM) [%] | inhibition of SARS-CoV-2 cytopathic effect (100 nM) [%] | inhibition of SARS-CoV-2 cytopathic effect (833.33 nM) [%] | inhibition of SARS-CoV-2 cytopathic effect (10000 nM)
1 | CC(C)n1nc(C#Cc2ccccc2)c2c(N)ncnc21 | 0.9 | -1.43 | -4.23 | 0.67 | 3.02%
2 | CC(C)=CCC/C(C)=C/CC/C(C)=C/CSc1ccccc1C(N)=O [farnesyl-thiosalicylic-acid-amide] | -1.77 | -2.42 | -3.06 | -5.68 | -2.46%
3 | C=CC[N@@+]12CC[C@@]34c5ccccc5N5/C=C6/[C@H]7C[C@H]8[C@@]9(CC[N@@+]8(CC=C)C/C7=C/CO)c7ccccc7N(/C=C(/[C@@H](C[C@@H]31)/C(=C\CO)C2)[C@H]54)[C@@H]69 [alcuronium] | 1.2 | -0.77 | -0.24 | -0.81 | 4.13%
4 | O=C1C(Cl)=C(NCCN2CCOCC2)C(=O)c2ncccc21 | -0.37 | 1.19 | 1.71 | 6 | -17.2%
5 | Oc1cc2c(cc1O)[C@@H]1c3ccc(O)c(O)c3OC[C@]1(O)C2 [hematoxylin] | 1.9 | 1.95 | 0.48 | 0.52 | 1.62%
6 | COc1cc(C[C@H]2c3cc(OC)c(OC)cc3CCN2C)c(Oc2cc3c(cc2OC)-c2c(OC)c(OC)cc4c2[C@H](C3)N(C)CC4)cc1OC [thaliblastine] | 1.34 | 1.21 | -0.77 | 3.94 | 45.5% (active)
7 | O=S(=O)(F)Cc1ccccc1 [phenylmethylsulfonyl-fluoride] | -2.45 | -1.22 | 2.93 | 0.75 | 1.71%
8 | O=C(Cn1c(=O)sc2ccc(Cl)cc21)N1CCN(CCO)CC1 [tiaramide] | -2.08 | -1.84 | -3.6 | -1.93 | 2.14%
9 | Nc1cccc(CNC(=O)c2ccc(Oc3ccc(OCc4cccc(F)c4)cc3)nc2)c1 | -2.39 | -0.37 | 0.75 | 0.65 | -2.15%
10 | COc1ccc2cc([C@H](C)C(=O)O)ccc2c1 [naproxen] | 3.38 | 3.96 | 1.16 | -1.2 | 0.68%
11 | Cc1oc(-c2ccccc2)nc1CCOc1ccc(CC2SC(=O)NC2=O)c2sccc12 (stereo not given) [edaglitazone] | 0.32 | 0.98 | 0.63 | 1.32 | 2.31%
12 | COC(=O)N1CCN(Cc2cccc(NC(=O)Nc3ccc(C)nc3)c2F)CC1 [omecamtiv-mecarbil] | -0.03 | 0.93 | -0.98 | 0.86 | 3.03%
13 | N=C(N)c1ccc(/C=C/c2ccc(C(=N)N)cc2O)cc1 [hydroxystilbamidine] | -3.2 | -1.76 | -5.12 | -3.2 | -1.16%
14 | O=C(O)[C@H]1CN(C/C=C/P(=O)(O)O)CCN1 [midafotel] | -2.43 | -0.69 | 0.17 | 1.03 | 3.52%
15 | NCCCC[C@@H]1NC(=O)[C@@H](Cc2c[nH]c3ccccc23)NC(=O)[C@H](c2ccccc2)NC(=O)[C@@H]2C[C@@H](OC(=O)NCCN)CN2C(=O)[C@H](Cc2ccccc2)NC(=O)[C@H](Cc2ccc(OCc3ccccc3)cc2)NC1=O [pasireotide] | -6.41 | -8.12 | -5.04 | -4.91 | -5.41%
16 | CN(C)CCOC1=Cc2ccccc2Sc2ccc(Cl)cc21 [zotepine] | 3.4 | 2.96 | 4.34 | 0.16 | -3.52%
17 | C=CC1=C(C)c2cc3[nH]c(cc4nc(cc5[nH]c(cc1n2)c(C)c5CCC(=O)O)C(CCC(=O)O)=C4C)c(C)c3C=C [protoporphyrin-IX] | -0.78 | -0.99 | -0.13 | -0.31 | -4.69%
18 | O=C(O)[C@H]1O[C@@H](Oc2cc3oc(-c4ccccc4)cc(=O)c3c(O)c2O)[C@H](O)[C@@H](O)[C@@H]1O [baicalin] | 2.44 | -0.79 | -1.89 | -5.03 | 2.97%

Row | SMILES | inhibition of SARS-CoV-2 cytopathic effect (1 nM) [%] | inhibition of SARS-CoV-2 cytopathic effect (8.33 nM) [%] | inhibition of SARS-CoV-2 cytopathic effect (100 nM) [%] | inhibition of SARS-CoV-2 cytopathic effect (833.33 nM) [%] | inhibition of SARS-CoV-2 cytopathic effect (10000 nM)
19 | N=C(N)c1cc2ccc(OC(=O)c3cccs3)cc2s1 | 1.66 | 1.86 | 2.63 | -1.57 | 4.87%
20 | CCOC(=O)NNc1nncc2ccccc12 [todralazine] | 2.18 | 1.04 | 0.33 | 0.99 | -0.55%
21 | CCCCCCCCCC(=O)O[C@H]1CC[C@H]2[C@@H]3CCC4=CC(=O)CC[C@@H]4[C@H]3CC[C@]12C [Nandrolone decanoate] | 0.16 | 0.18 | -0.72 | 0.02 | -4.93%
22 | C#C[C@]1(O)C=C[C@H]2[C@@H]3CCC4=CC(=O)CC[C@@H]4[C@H]3CC[C@@]21CC [gestodene] | 0.01 | 1.99 | -0.48 | -1.22 | 1.3%
23 | C=CCC1(CC(C)C)C(=O)NC(=O)NC1=O [butalbital] | -0.15 | 4.37 | 2.7 | 1.69 | 1.37%
24 | CC1(C)CCC(C)(C)c2cc(C(=O)Nc3ccc(C(=O)O)cc3)ccc21 | 0.12 | 2.74 | 1.53 | 1.49 | 3.21%
25 | CCC(=O)O[C@]1(C(=O)CO)CC[C@H]2[C@@H]3CCC4=CC(=O)CC[C@]4(C)[C@H]3CC[C@@]21C | 0.99 | 0.06 | -0.33 | 1.21 | 2.45%
26 | NC[C@@H]1O[C@H](O[C@@H]2[C@@H](CO)OC(O[C@@H]3[C@@H](O)[C@H](N)C[C@H](N)[C@H]3OC3O[C@H](CN)[C@@H](O)[C@H](O)[C@H]3N)[C@@H]2O)[C@H](N)[C@@H](O)[C@@H]1O (stereo not given in full) | -1.31 | -1.2 | 0.22 | 1.17 | -0.07%
27 | CC1(C)[C@H](C(=O)O)N2C(=O)C[C@H]2S1(=O)=O [sulbactam] | 2.32 | 2.68 | -2.37 | -0.56 | -3.63%
28 | NC(CO)(CO)CO [trometamol] | -0.18 | -2.53 | -0.26 | 2.08 | 4.11%
29 | C/C=C/C[C@@H](C)C(=O)[C@H]1C(=O)N[C@@H](C(C)C)C(=O)N(C)CC(=O)N(C)[C@@H](CC(C)C)C(=O)N[C@@H](C(C)C)C(=O)N(C)[C@@H](CC(C)C)C(=O)N[C@@H](C)C(=O)N[C@H](C)C(=O)N(C)[C@@H](CC(C)C)C(=O)N(C)[C@@H](CC(C)C)C(=O)N(C)[C@@H](C(C)C)C(=O)N1C [valspodar] | -5.19 | -0.88 | -1.83 | 0.22 | 8.33%
30 | CS(=O)(=O)CCNCc1ccc(-c2ccc3ncnc(Nc4ccc(OCc5cccc(F)c5)c(Cl)c4)c3c2)o1 [lapatinib] | -1.4 | 0.42 | -3.11 | -11.4 | -7.81%
31 | CCc1nn(CCO)c(CC)c1Oc1cc(C#N)cc(C#N)c1 [lersivirine] | 2.25 | 2.52 | 2.57 | 0.87 | 2.19%
32 | CNC(=O)CN(CCN(CCN(CC(=O)[O-])CC(=O)NC)CC(=O)[O-])CC(=O)[O-].[Gd+3] [gadodiamide] | -0.88 | -0.45 | -3.37 | -0.21 | 1.36%
33 | O=C(CO)[C@@H](O)[C@@H](O)[C@H](O)CO [tagatose] | -1.77 | -0.71 | -0.15 | -0.41 | 0.74%
34 | CCC(CC)COC(=O)[C@H](C)N[P@](=O)(OC[C@H]1O[C@@](C#N)(c2ccc3c(N)ncnn23)[C@H](O)[C@@H]1O)Oc1ccccc1 [Remdesivir] | -0.54 | 1.32 | 1.51 | 0.56 | 9.79%
35 | CCOC(=O)[C@@](C)(N)Cc1ccc(O)c(O)c1 [methyldopate] | 6.97 | 1.54 | -0.9 | 1.46 | 2.33%
36 | CN1CCC(=C2c3ccccc3C=Cc3ccccc32)CC1 [cyproheptadine] | 1.35 | -0.26 | -1.02 | -0.75 | -4.89%
